In PubChem BioAssay (EPA / NIEHS):
Active and inactive are the calls of the source. Rule for the calls: active = hit-call score of the fitted dose curve at least 0.9, where 1 is the maximum; inactive = score below 0.9.

Test: CCTE_Shafer_MEA_acute_spike_number: CCTE's Neural Acute Assay for Total Number of Spikes, Shafer Lab (AID 2284008);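 for AC50: curve fitted for decrease in spike count so AC50 reflects inhibitors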
Outline: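 Rat primary cortical neurons on 48-well MEA plates, DIV 13 or 15, at 37 C. 40 min baseline then 40 min with compound (0.03-40 uM); spikes detected at 8x rms noise, expressed as percent change from baseline.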

SMILES	AC50	outcome
CC(C)(C)c1ccccc1O	4820 nM (active)	–
CCCCOC(=O)COC(=O)c1ccccc1C(=O)OCCCC	19.6 nM (active)	–
Cc1cc(C(F)(C(F)(F)F)C(F)(F)F)ccc1NC(=O)c1cccc(I)c1C(=O)NC(C)(C)CS(C)(=O)=O	1680 nM (active)	–
Oc1ccc(Cc2ccc(O)cc2)cc1	4.54 nM (active)	–
CN(C)C(=S)S	–	inactive
O=C(Cc1ccccc1)OCCc1ccccc1	3 nM (active)	–
CS(=O)(=O)c1ccc(C(=O)C2C(=O)CCCC2=O)c(Cl)c1COCC(F)(F)F	–	inactive
Clc1cccc(Cl)c1Cl	–	inactive
CC1(C)[C@H](C(=O)O[C@H](C#N)c2cccc(Oc3ccccc3)c2)[C@@H]1/C=C(\Cl)C(F)(F)F	1180 nM (active)	–
CC(C)[C@@H](Nc1ccc(C(F)(F)F)cc1Cl)C(=O)OC(C#N)c1cccc(Oc2ccccc2)c1 (some centres undefined)	936 nM (active)	–
OCCCCO	–	inactive

Test: CCTE_Harrill_HTTr_Viability_MCF7: CCTE's 6-hour Cell Viability Assessment for the High-Throughput Transcriptomics (HTTr) Platform, in MCF-7 cells cultured in DMEM + 10% fetal bovine serum, Harrill Lab (AID 2284010)
Outline: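 Read-out is propidium iodide gain of signal by high-content imaging, reflecting membrane integrity loss. Measurements are taken 6 h after dosing, eight concentrations per chemical, with DMSO serving as baseline for bidirectional curve fitting.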

SMILES	outcome
CC(C)(C)c1ccccc1O	inactive
Brc1c(Br)c(Br)c(Oc2c(Br)c(Br)c(Br)c(Br)c2Br)c(Br)c1Br	inactive
Nc1ccc(N)cc1	inactive
O=C(NC(=O)c1c(F)cccc1F)Nc1ccc(Cl)cc1	inactive
CCCCOC(=O)COC(=O)c1ccccc1C(=O)OCCCC	inactive
O=C(O)COc1ccc(Cl)cc1	inactive
Cc1cc(C(F)(C(F)(F)F)C(F)(F)F)ccc1NC(=O)c1cccc(I)c1C(=O)NC(C)(C)CS(C)(=O)=O	inactive
COc1ccccc1N	inactive
CCOC(=O)c1ccccc1S(=O)(=O)NC(=O)Nc1nc(Cl)cc(OC)n1	inactive
CCOc1cc(C=O)ccc1O	inactive
Oc1ccc(Cc2ccc(O)cc2)cc1	inactive
CNC(=O)CSP(=O)(OC)OC	inactive
C[As+](C)(C)CC(=O)[O-]	inactive
C#C[C@]1(O)CC[C@H]2[C@@H]3CCC4=CC(=O)CC[C@]4(C)[C@H]3CC[C@@]21C	inactive
CN(C)C(=S)S	inactive
O=C1C[C@@H]2OCC=C3CN4CC[C@]56c7ccccc7N1[C@H]5[C@H]2[C@H]3C[C@H]46	inactive
O=C(Cc1ccccc1)OCCc1ccccc1	inactive
Nc1nc(N)nc(Cl)n1	inactive
C1CN2CCN1CC2	inactive

SMILES	outcome
CN(C1CCCCC1)C1CCCCC1	inactive
CCOC(=O)CCN(SN(C)C(=O)Oc1cccc2c1OC(C)(C)C2)C(C)C	inactive
Clc1cnc(Oc2ccc(Oc3ncc(Cl)cc3Cl)cc2)c(Cl)c1	inactive
CC(C)O.CC(C)O.OCCN(CCO)CCO.OCCN(CCO)CCO.[Ti]	inactive
CCCCCCCCCCCCCCC(Br)C(=O)O (centres undefined)	inactive
CS(=O)(=O)c1ccc(C(=O)C2C(=O)CCCC2=O)c(Cl)c1COCC(F)(F)F	inactive
Cc1cc(Cl)ccc1N	inactive
Clc1cccc(Cl)c1	inactive
CN(N=O)C(N)=O	inactive
Clc1cccc(Cl)c1Cl	inactive
CCCSP(=S)(OCC)Oc1ccc(Cl)cc1Cl (centres undefined)	inactive
CC1(C)[C@H](C(=O)O[C@H](C#N)c2cccc(Oc3ccccc3)c2)[C@@H]1/C=C(\Cl)C(F)(F)F	inactive
CC(C)[C@@H](Nc1ccc(C(F)(F)F)cc1Cl)C(=O)OC(C#N)c1cccc(Oc2ccccc2)c1 (some centres undefined)	inactive
OCCCCO	inactive
CC(C)[C@H](C(=O)OC(C#N)c1cccc(Oc2ccccc2)c1)c1ccc(OC(F)F)cc1 (some centres undefined)	inactive
OCC(c1ccc(Cl)cc1)c1ccc(Cl)cc1	inactive
CC(C)=CC1C(C(=O)OCc2cccc(Oc3ccccc3)c2)C1(C)C (centres undefined)	inactive
C=CCc1ccccc1O	inactive

Test: CCTE_Harrill_HTTr_Apoptosis_MCF7: CCTE's 6-hour Apoptosis Assessment for the High-Throughput Transcriptomics (HTTr) Platform, in MCF-7 cells cultured in DMEM + 10% fetal bovine serum, Harrill Lab (AID 2284011)
Outline: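 MCF-7 cells in DMEM + 10% FBS exposed 6 h to chemicals over an eight-point dilution series. Caspase-3/7 activation imaged by high-content CellEvent Green staining; fitted bidirectionally versus DMSO.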

SMILES	outcome
CC(C)(C)c1ccccc1O	inactive
Brc1c(Br)c(Br)c(Oc2c(Br)c(Br)c(Br)c(Br)c2Br)c(Br)c1Br	inactive
Nc1ccc(N)cc1	inactive
O=C(NC(=O)c1c(F)cccc1F)Nc1ccc(Cl)cc1	inactive
CCCCOC(=O)COC(=O)c1ccccc1C(=O)OCCCC	inactive
O=C(O)COc1ccc(Cl)cc1	inactive
Cc1cc(C(F)(C(F)(F)F)C(F)(F)F)ccc1NC(=O)c1cccc(I)c1C(=O)NC(C)(C)CS(C)(=O)=O	inactive
COc1ccccc1N	inactive
CCOC(=O)c1ccccc1S(=O)(=O)NC(=O)Nc1nc(Cl)cc(OC)n1	inactive
CCOc1cc(C=O)ccc1O	inactive
Oc1ccc(Cc2ccc(O)cc2)cc1	inactive
C[As+](C)(C)CC(=O)[O-]	inactive
C#C[C@]1(O)CC[C@H]2[C@@H]3CCC4=CC(=O)CC[C@]4(C)[C@H]3CC[C@@]21C	inactive
CN(C)C(=S)S	inactive
O=C1C[C@@H]2OCC=C3CN4CC[C@]56c7ccccc7N1[C@H]5[C@H]2[C@H]3C[C@H]46	inactive
O=C(Cc1ccccc1)OCCc1ccccc1	inactive
Nc1nc(N)nc(Cl)n1	inactive
C1CN2CCN1CC2	inactive

SMILES	outcome
CN(C1CCCCC1)C1CCCCC1	inactive
CCOC(=O)CCN(SN(C)C(=O)Oc1cccc2c1OC(C)(C)C2)C(C)C	inactive
Clc1cnc(Oc2ccc(Oc3ncc(Cl)cc3Cl)cc2)c(Cl)c1	inactive
CC(C)O.CC(C)O.OCCN(CCO)CCO.OCCN(CCO)CCO.[Ti]	inactive
CCCCCCCCCCCCCCC(Br)C(=O)O (centres undefined)	inactive
CS(=O)(=O)c1ccc(C(=O)C2C(=O)CCCC2=O)c(Cl)c1COCC(F)(F)F	inactive
Cc1cc(Cl)ccc1N	inactive
Clc1cccc(Cl)c1	inactive
CN(N=O)C(N)=O	inactive
Clc1cccc(Cl)c1Cl	inactive
CCCSP(=S)(OCC)Oc1ccc(Cl)cc1Cl (centres undefined)	inactive
CC1(C)[C@H](C(=O)O[C@H](C#N)c2cccc(Oc3ccccc3)c2)[C@@H]1/C=C(\Cl)C(F)(F)F	inactive
CC(C)[C@@H](Nc1ccc(C(F)(F)F)cc1Cl)C(=O)OC(C#N)c1cccc(Oc2ccccc2)c1 (some centres undefined)	inactive
OCCCCO	inactive
CC(C)[C@H](C(=O)OC(C#N)c1cccc(Oc2ccccc2)c1)c1ccc(OC(F)F)cc1 (some centres undefined)	inactive
OCC(c1ccc(Cl)cc1)c1ccc(Cl)cc1	inactive
CC(C)=CC1C(C(=O)OCc2cccc(Oc3ccccc3)c2)C1(C)C (centres undefined)	inactive
C=CCc1ccccc1O	inactive
